The results in this text go back to PubChem BioAssay (NCATS).

Inconclusive results are not listed. Activity calls are given as the source filed them. Calls come from the whole dose curve; as a rule, active = well fitted cell-killing curve with a large enough effect; inconclusive = small, poorly fitted or top-dose-only effect, or effect the other way; inactive = no such curve, though single readings can be large or run the other way.

Assay [1] is described as follows: Quantitative High-Throughput drug screen in 47 multiple myeloma cell lines against the NCATS MIPE library collection: XG1_PLB cell viability assay (AID 1919866). Note: nearly all actives have a fitted effect of over 35% in size. Put shortly:
(§1)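 ATP-based luminescence (CellTiter-Glo, 5 min RT incubation) quantified surviving cells following two days' treatment with MIPE 4.0 agents at 37 °C, 5% CO2.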

Assay [2] can be described thus: Quantitative High-Throughput drug screen in 47 multiple myeloma cell lines against the NCATS MIPE library collection: VP6_DJ cell viability assay (AID 1919867). Note: nearly all actives have a fitted effect of over 40% in size. Put shortly:
as §1

Assay [3] is described as follows: Quantitative High-Throughput drug screen in 47 multiple myeloma cell lines against the NCATS MIPE library collection: PE2_PLB cell viability assay (AID 1919869). Note: nearly all actives have a fitted effect of over 35% in size. In outline:
as §1

Assay [4] in a line: Quantitative High-Throughput drug screen in 47 multiple myeloma cell lines against the NCATS MIPE library collection: PCM6_Riken cell viability assay (AID 1919870). Note: nearly all actives have a fitted effect of over 30% in size. In outline: as §1
A short description of assay [5]: Quantitative High-Throughput drug screen in 47 multiple myeloma cell lines against the NCATS MIPE library collection: RPMI8226_ATCC cell viability assay (AID 1919871). Note: nearly all actives have a fitted effect of over 30% in size. In outline: as §1
A short description of assay [6]: Quantitative High-Throughput drug screen in 47 multiple myeloma cell lines against the NCATS MIPE library collection: OPM2_DSMZ cell viability assay (AID 1919872). Note: nearly all actives have a fitted effect of over 30% in size. Put shortly:
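Inhibition of cell viability is measured here. Each line was plated at 500 cells per well, treated with MIPE 4.0 drugs, kept 48 hours at 37C, then assayed for ATP content by CellTiter-Glo luminescence.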

Assay [7] in a line: Quantitative High-Throughput drug screen in 47 multiple myeloma cell lines against the NCATS MIPE library collection: KMS11_JCRBsus cell viability assay (AID 1919873). Note: nearly all actives have a fitted effect of over 50% in size. Put shortly: as §1
Assay [8] is described as follows: Quantitative High-Throughput drug screen in 47 multiple myeloma cell lines against the NCATS MIPE library collection: KMS28BM_JCRB cell viability assay (AID 1919874). Note: nearly all actives have a fitted effect of over 35% in size. In outline: as §1
Assay [9] can be described thus: Quantitative High-Throughput drug screen in 47 multiple myeloma cell lines against the NCATS MIPE library collection: UTMC2_PLB cell viability assay (AID 1919868). Note: nearly all actives have a fitted effect of over 55% in size. The note with it: CellTiter-Glo ATP luminescence, 48 h; viability (% of DMSO control): at 45.8 µM (top of the series). Put shortly:
as §1
Potency is the fitted concentration of half-maximal effect.

As for `Cc1[nH]nc2ccc(-c3cncc(OC[C@@H](N)Cc4c[nH]c5ccccc45)c3)cc12`, the Potency in assay [1] is 235 nM (active); in [2] it was 296 nM (active); in assay [3] it was 935 nM (active); in [4], 264 nM (active); in assay [5], 3320 nM (active); in assay [6], 14800 nM (active). For the same molecule, the Potency in [7] was 372 nM (active); in [8] it was 296 nM (active).

For the molecule `CC1=C(O)C(=O)C=C2C1=CC=C1[C@@]2(C)CC[C@@]2(C)[C@@H]3C[C@](C)(C(=O)O)CC[C@]3(C)CC[C@]12C`, the Potency is 590 nM (active) in [1]; 935 nM (active) in assay [2]; 743 nM (active) in assay [3]; 743 nM (active) in assay [4]; 1180 nM (active) in assay [5]; 833 nM (active) in assay [6]. Moreover, the Potency in assay [7] is 935 nM (active); in assay [8], 833 nM (active).

As for `CN1[C@H]2CC(O)C[C@H]1[C@H]1O[C@H]12` (stereo partly drawn), the Potency in [1] was 9350 nM (active); in assay [2] it was 9350 nM (active); in [3], 20900 nM (active); in assay [4] it was 11800 nM (active); in assay [5] it was 18700 nM (active); in assay [6], 23500 nM (active).

Take `C[C@@H]1[C@H](O)[C@@H](C)C=CC=CCCC=CC=CC=CC=C[C@H](O[C@H]2O[C@@H](C)[C@H](O)[C@@H](N)[C@@H]2O)CC2O[C@](O)(C[C@@H](O)[C@H](O)CC[C@@H](O)C[C@@H](O)C[C@@H](O)CC(=O)O[C@H]1C)C[C@H](O)[C@H]2C(=O)O`: the Potency entry in [1], in assay [2], in [3], in assay [4], in [6] and in [7] was “inactive” in each case. In addition, the Potency entry in [8] is “inactive”.

Take `C[C@H]1CCCC=CC2C[C@H](O)C[C@@H]2[C@H](O)C=CC(=O)O1` (stereo partly drawn): the Potency result in assay [1], in [2] and in assay [3] was “inactive” throughout.

Regarding `C=CCON=C(C[C@H]1O[C@@H]2O[C@]3(C)CC[C@@H]4[C@H](C)CC[C@@H]([C@H]1C)[C@@]24OO3)[C@H]1O[C@@H]2O[C@]3(C)CC[C@H]4[C@H](C)CC[C@@H]([C@@H]1C)[C@@]24OO3`, the Potency was 418 nM (active) in assay [1]; 166 nM (active) in assay [2]; 469 nM (active) in [3]; 526 nM (active) in [4]; 235 nM (active) in [5]; 187 nM (active) in assay [7]. In assay [8], the Potency is 332 nM (active).

Consider `O=S(=O)(F)Cc1ccccc1`, for which the Potency was 235 nM (active) in assay [1], 105 nM (active) in assay [3] and 2640 nM (active) in [4]. The Potency result in assay [2], in assay [5], in assay [6], in [7] and in assay [8] was “inactive” each time.

As to `CCCCCC[C@H]1C(=O)O[C@H](C)[C@H](NC(=O)c2cccc(NC=O)c2O)C(=O)O[C@@H](C)[C@@H]1OC(=O)CC(C)C`, the Potency is 23.5 nM (active) in [1]; 46.9 nM (active) in [2]; 52.6 nM (active) in [9]; 209 nM (active) in assay [3]; 52.6 nM (active) in [4]; 1050 nM (active) in assay [5]. For the same molecule, the Potency in [7] was 74.3 nM (active); in assay [8], 209 nM (active).

Consider `CC1(N2CCC(n3c([C@@H]4CCCNC4)nc4ccccc43)CC2)CCCCCCC1`, for which the Potency was 18700 nM (active) in assay [1]; 14800 nM (active) in assay [2]; 16600 nM (active) in [3]; 14800 nM (active) in [4]; 20900 nM (active) in assay [5]; 18700 nM (active) in assay [6]. The values for the Potency in assay [7] and in assay [8] were 13200 nM (active) and 23500 nM (active), respectively.

As to `C[C@@H]1CC[C@@]2(OC1)O[C@H]1C[C@H]3[C@@H]4CC=C5C[C@@H](O[C@@H]6O[C@H](CO)[C@@H](O[C@@H]7O[C@@H](C)[C@H](O)[C@@H](O)[C@@H]7O)[C@H](O)[C@@H]6O[C@@H]6O[C@@H](C)[C@H](O)[C@@H](O)[C@@H]6O)CC[C@]5(C)[C@@H]4CC[C@]3(C)[C@@H]1[C@H]2C`, the Potency in assay [1] was 2640 nM (active); in assay [2] it was 2960 nM (active); in assay [3] it was 4690 nM (active); in assay [4], 3320 nM (active); in assay [5] it was 2350 nM (active); in assay [6], 2090 nM (active). The Potency in [7] is 2350 nM (active); in assay [8], 2960 nM (active).

On to `CC[C@@H]1[C@@H](C)O[C@@](O)([C@@H](C)[C@H](O)[C@H](C)[C@H]2OC(=O)C=CC=C[C@@H](C)[C@@H]([C@@H](C)[C@@H](O)[C@H](C)[C@@]3(O)C[C@H](O[C@H]4C[C@H](O)[C@H](O)[C@H](C)O4)[C@H](CC)[C@@H](C)O3)OC(=O)C=CC=C[C@@H]2C)C[C@H]1O[C@H]1C[C@H](O)[C@H](O)[C@H](C)O1`, for which the Potency was 469 nM (active) in assay [1]; 469 nM (active) in assay [2]; 833 nM (active) in assay [3]; 743 nM (active) in [4]; 372 nM (active) in assay [5]; 372 nM (active) in assay [6]. The Potency was 418 nM (active) in assay [7] and 372 nM (active) in [8].

For `CC(C)(O)C=CC(=O)[C@](C)(O)[C@H]1[C@H](O)C[C@]2(C)[C@@H]3CC=C4[C@@H](C=C(O)C(=O)C4(C)C)[C@]3(C)C(=O)C[C@@]12C`, the Potency in assay [1] is 41.8 nM (active); in assay [2], 105 nM (active); in assay [3], 33.2 nM (active); in [4], 29.6 nM (active); in [5], 52.6 nM (active); in assay [6] it was 132 nM (active). Moreover, the values for the Potency in assay [7] and in assay [8] were 118 nM (active) and 166 nM (active), respectively.

Turning to `NC1=NC(=O)N2CC12` (stereo not drawn), the Potency in assay [1] is 11800 nM (active); in assay [2] it was 14800 nM (active); in [3] it was 13200 nM (active); in assay [4] it was 8330 nM (active). The Potency entry in assay [6], in assay [7] and in assay [8] was “inactive” each time.

As for `COC1=C[C@@H]2[C@@H]3Cc4ccc(OC)c(O)c4[C@]2(CCN3C)CC1=O`, the Potency in [1] is 1320 nM (active); in assay [2] it was 2350 nM (active); in [3], 9350 nM (active); in assay [4] it was 2640 nM (active). In assay [5], the Potency result was “inactive”.

With `COc1ccc2c(c[n+](C)c3c4cc5c(cc4ccc23)OCO5)c1OC`, the Potency in [1] was 2640 nM (active); in assay [2] it was 2960 nM (active); in [3], 7430 nM (active); in assay [4], 7430 nM (active); in assay [5] it was 8330 nM (active); in [6], 9350 nM (active). Also, the Potency in assay [7] was 3320 nM (active); in [8] it was 2960 nM (active).

Turning to `O=c1[nH]c2ccccc2n1C1CCN(Cc2ccc(-c3[nH]c4cc5ncnc5cc4nc3-c3ccccc3)cc2)CC1`, the Potency in [1] is 7430 nM (active); in assay [2], 9350 nM (active); in assay [3], 2350 nM (active); in assay [4], 13200 nM (active); in [5], 13200 nM (active); in assay [6], 18700 nM (active). Moreover, the figures for the Potency in assay [7] and in [8] were 20900 nM (active) and 18700 nM (active), respectively.

For `CC=C(C)C(=O)O[C@H]1C(C)=C2[C@@H]3OC(=O)[C@@](C)(O)[C@@]3(O)[C@@H](OC(=O)CCC)C[C@](C)(OC(C)=O)[C@@H]2[C@@H]1OC(=O)CCCCCCC`, the Potency in assay [1] was 46.9 nM (active); in [2], 52.6 nM (active); in assay [3], 264 nM (active); in [4], 11800 nM (active); in [5], 74.3 nM (active); in [6], 33.2 nM (active). The results for the Potency in assay [7] and in [8] were 33.2 nM (active) and 166 nM (active), respectively.
